Data published in PubChem BioAssay AID1159580 (chemical genetic matrix, 2015).
The whole screen tested about 5,500 compounds, of which about 2,000 (36%) were called active. Another 18% or so got no clear call; they are omitted. Rule as the data show it: active = normalized growth mostly below about 0.91 (no sharp cut-off); inconclusive = no clear call, values can overlap the other calls; inactive = mostly above about 0.92. Some of the results follow.

Assay: chemical genetic growth profiling, strain panel (AID 1159580);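 also: tested at 20 µM; growth read once vehicle control cultures reached saturation at 30 °C; 1 = growth at the plate median or of vehicle wells; lower values mean less growth of the strain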
Details: growth OD
[1] = S. cerevisiae deletion strains, locus YAL013W, strain DEP1, stronger effect = lower value
[2] = S. cerevisiae deletion strains, locus YBR229C, strain ROT2, stronger effect = lower value
[3] = S. cerevisiae deletion strains, locus YCL061C, strain MRC1, stronger effect = lower value
[4] = S. cerevisiae deletion strains, locus YDL101C, strain DUN1, stronger effect = lower value
[5] = S. cerevisiae deletion strains, locus YDR150W, strain NUM1, stronger effect = lower value
[6] = S. cerevisiae deletion strains, locus YEL061C, strain CIN8, stronger effect = lower value
[7] = S. cerevisiae deletion strains, locus YGR078C, strain PAC10, stronger effect = lower value
[8] = S. cerevisiae deletion strains, locus YGR229C, strain SMI1, stronger effect = lower value
[9] = S. cerevisiae deletion strains, locus YHR030C, strain SLT2, stronger effect = lower value
[10] = S. cerevisiae deletion strains, locus YHR087W, strain rtc3, stronger effect = lower value
[11] = S. cerevisiae deletion strains, locus YJL187C, strain SWE1, stronger effect = lower value
[12] = S. cerevisiae deletion strains, locus YJR043C, strain POL32, stronger effect = lower value
[13] = S. cerevisiae deletion strains, locus YJR075W, strain HOC1, stronger effect = lower value
[14] = S. cerevisiae deletion strains, locus YKL190W, strain CNB1, stronger effect = lower value
[15] = S. cerevisiae deletion strains, locus YLR039C, strain RIC1, stronger effect = lower value
[16] = S. cerevisiae deletion strains, locus YLR058C, strain SHM2 (second series), stronger effect = lower value
[17] = S. cerevisiae deletion strains, locus YLR085C, strain ARP6, stronger effect = lower value
[18] = S. cerevisiae deletion strains, locus YLR262C, strain YPT6, stronger effect = lower value
[19] = S. cerevisiae deletion strains, locus YML094W, strain GIM5, stronger effect = lower value
[20] = S. cerevisiae deletion strains, locus YMR219W, strain ESC1, stronger effect = lower value
[21] = S. cerevisiae deletion strains, locus YMR263W, strain SAP30, stronger effect = lower value
[22] = S. cerevisiae deletion strains, locus YNL128W, strain TEP1, stronger effect = lower value
[23] = S. cerevisiae deletion strains, locus YNL153C, strain GIM3, stronger effect = lower value
[24] = S. cerevisiae deletion strains, locus YNL298W, strain CLA4 (second series), stronger effect = lower value
[25] = S. cerevisiae deletion strains, locus YNL322C, strain KRE1, stronger effect = lower value
[26] = S. cerevisiae deletion strains, locus YNR030W, strain Alg12, stronger effect = lower value
[27] = S. cerevisiae deletion strains, locus YPL055C, strain LGE1, stronger effect = lower value
[28] = S. cerevisiae deletion strains, locus YPL241C, strain CIN2, stronger effect = lower value
[29] = S. cerevisiae deletion strains, locus YPR135W, strain CTF4, stronger effect = lower value
[30] = S. cerevisiae strains, strain wild type, stronger effect = lower value
[31] = S. cerevisiae deletion strains, locus YDL134C, strain PPH21, stronger effect = lower value
[32] = S. cerevisiae deletion strains, locus YMR307W, strain GAS1, stronger effect = lower value

Measured: normalized growth

C=C1SC(=Nc2cccc(OC)c2)N(C(=O)C(c2ccccc2)C2CCCC2)C1(C)C (configuration not stated)
inactive: [1] 1.01 | [2] 0.971 | [3] 1.01 | [4] 1.06 | [5] 1.02 | [6] 0.963 | [7] 1.01 | [8] 0.983 | [9] 1.03 | [10] 0.957 | [11] 0.999 | [12] 1.01 | [13] 1.02 | [14] 0.977 | [15] 0.922 | [16] 0.979 | [17] 1.02 | [18] 0.919 | [19] 1 | [20] 1 | [21] 1.02 | [22] 0.97 | [23] 1.03 | [24] 1.01 | [25] 0.984 | [26] 1.02 | [27] 0.997 | [28] 1.07 | [29] 1.03 | [30] 0.95

CC(C)(C)c1ccc(-c2n[nH]c(=S)n2-c2cccc(C(F)(F)F)c2)cc1
inactive: [1] 0.993 | [2] 1.01 | [4] 0.995 | [5] 1.01 | [6] 0.972 | [7] 0.977 | [9] 0.966 | [10] 1 | [12] 1.01 | [14] 1.01 | [16] 1.03 | [17] 1.06 | [18] 0.884 | [19] 0.978 | [20] 1.01 | [21] 1 | [23] 1.03 | [24] 0.958 | [25] 1.01 | [26] 0.964 | [27] 0.949 | [28] 0.949 | [29] 0.829
active: [11] 1.22 [resistant] | [13] 1.24 [resistant] | [15] 0.744

COc1ccc(-c2n[nH]c(=S)n2-c2cccc(OC)c2)cc1
inactive: [1] 0.987 | [2] 0.994 | [3] 0.977 | [4] 0.969 | [31] 0.979 | [5] 0.977 | [6] 1.01 | [7] 0.956 | [9] 1.02 | [10] 1.02 | [11] 0.993 | [12] 0.979 | [13] 0.967 | [15] 0.944 | [16] 0.989 | [17] 0.954 | [18] 1 | [19] 1 | [20] 0.986 | [21] 1 | [22] 0.989 | [23] 0.983 | [24] 0.957 | [25] 0.978 | [26] 0.966 | [27] 0.994 | [28] 0.967 | [29] 0.904

O=C(CSCc1c(F)cccc1Cl)NC1Cc2ccccc2C1
inactive: [1] 0.984 | [2] 0.973 | [4] 0.995 | [5] 0.959 | [6] 0.949 | [7] 0.978 | [9] 0.776 | [10] 0.962 | [12] 0.991 | [13] 0.944 | [15] 0.925 | [16] 0.973 | [17] 0.906 | [18] 0.964 | [19] 0.956 | [20] 0.97 | [21] 0.991 | [22] 0.988 | [23] 0.977 | [24] 0.944 | [25] 0.973 | [26] 0.943 | [27] 0.944 | [28] 0.938 | [29] 0.76
active: [32] 0.628

O=C(NC1Cc2ccccc2C1)c1cncc(Br)c1
inactive: [1] 1 | [2] 0.992 | [3] 0.982 | [4] 1 | [31] 1.05 | [5] 0.937 | [6] 0.99 | [7] 0.994 | [8] 0.985 | [9] 0.848 | [10] 0.985 | [11] 1.01 | [12] 0.994 | [13] 0.982 | [14] 0.99 | [15] 1.03 | [16] 0.985 | [17] 0.952 | [18] 0.992 | [19] 0.98 | [20] 0.991 | [21] 0.984 | [32] 0.912 | [23] 0.994 | [24] 0.966 | [25] 0.995 | [26] 0.982 | [27] 0.982 | [28] 0.98 | [29] 0.836 | [30] 0.988

S=C(Nc1ccc(Cl)cc1)SCc1c(Cl)cccc1Cl
inactive: S. cerevisiae deletion strains, locus YAR019C, strain CDC15, stronger effect = lower value 0.976 | S. cerevisiae deletion strains, locus YBL105C, strain PKC1, stronger effect = lower value 0.984 | S. cerevisiae deletion strains, locus YBR135W, strain CKS1, stronger effect = lower value 0.977 | S. cerevisiae deletion strains, locus YBR136W, strain MEC1, stronger effect = lower value 0.996 | S. cerevisiae deletion strains, locus YBR160W, strain CDC28, stronger effect = lower value 0.987 | S. cerevisiae deletion strains, locus YDL017W, strain CDC7, stronger effect = lower value 0.984 | S. cerevisiae deletion strains, locus YDL028C, strain MPS1, stronger effect = lower value 0.985 | [4] 0.993 | S. cerevisiae deletion strains, locus YDL108W, strain KIN28, stronger effect = lower value 0.997 | S. cerevisiae deletion strains, locus YDL132W, strain cdc53, stronger effect = lower value 0.979 | S. cerevisiae deletion strains, locus YDL214C, strain PRR2, stronger effect = lower value 0.96 | S. cerevisiae deletion strains, locus YDR052C, strain DBF4, stronger effect = lower value 0.989 | S. cerevisiae deletion strains, locus YDR054C, strain cdc34, stronger effect = lower value 0.978 | S. cerevisiae deletion strains, locus YDR226W, strain ADK1, stronger effect = lower value 0.983 | S. cerevisiae deletion strains, locus YDR477W, strain SNF1, stronger effect = lower value 0.95 | S. cerevisiae deletion strains, locus YER123W, strain YCK3, stronger effect = lower value 0.973 | S. cerevisiae deletion strains, locus YER133W, strain GLC7, stronger effect = lower value 0.915 | S. cerevisiae deletion strains, locus YFL009W, strain cdc4, stronger effect = lower value 0.977 | S. cerevisiae deletion strains, locus YFL029C, strain CAK1, stronger effect = lower value 0.974 | S. cerevisiae deletion strains, locus YFR003C, strain YPI1, stronger effect = lower value 0.984 | S. cerevisiae deletion strains, locus YFR019W, strain FAB1, stronger effect = lower value 0.961 | S. cerevisiae deletion strains, locus YFR028C, strain CDC14, stronger effect = lower value 0.971 | S. cerevisiae deletion strains, locus YGR040W, strain KSS1, stronger effect = lower value 0.938 | S. cerevisiae deletion strains, locus YGR052W, strain FMP48, stronger effect = lower value 1.06 | S. cerevisiae deletion strains, locus YGR092W, strain DBF2, stronger effect = lower value 0.89 | [9] 0.996 | S. cerevisiae deletion strains, locus YHR079C, strain IRE1, stronger effect = lower value 1.08 | S. cerevisiae deletion strains, locus YHR082C, strain KSP1, stronger effect = lower value 1.03 | S. cerevisiae deletion strains, locus YHR205W, strain SCH9, stronger effect = lower value 0.999 | S. cerevisiae deletion strains, locus YIL147C, strain SLN1, stronger effect = lower value 0.992 | S. cerevisiae deletion strains, locus YJL095W, strain BCK1, stronger effect = lower value 1.05 | S. cerevisiae deletion strains, locus YJL128C, strain PBS2, stronger effect = lower value 0.967 | S. cerevisiae deletion strains, locus YJL157C, strain FAR1, stronger effect = lower value 0.96 | S. cerevisiae deletion strains, locus YJR016C, strain ILV3, stronger effect = lower value 0.973 | S. cerevisiae deletion strains, locus YJR066W, strain TOR1 (second series), stronger effect = lower value 0.932 | S. cerevisiae deletion strains, locus YJR066W, strain TOR1, stronger effect = lower value 1.02 | S. cerevisiae deletion strains, locus YKL048C, strain ELM1, stronger effect = lower value 0.992 | S. cerevisiae deletion strains, locus YKL067W, strain YNK1, stronger effect = lower value 0.972 | S. cerevisiae deletion strains, locus YKL101W, strain HSL1, stronger effect = lower value 0.994 | S. cerevisiae deletion strains, locus YKL193C, strain SDS22, stronger effect = lower value 0.978 | S. cerevisiae deletion strains, locus YKL203C, strain TOR2, stronger effect = lower value 1.02 | S. cerevisiae deletion strains, locus YLR113W, strain HOG1, stronger effect = lower value 1.09 | S. cerevisiae deletion strains, locus YLR133W, strain CKI1, stronger effect = lower value 0.993 | S. cerevisiae deletion strains, locus YLR403W, strain SFP1, stronger effect = lower value 0.95 | S. cerevisiae deletion strains, locus YML070W, strain DAK1, stronger effect = lower value 0.957 | S. cerevisiae deletion strains, locus YMR001C, strain CDC5, stronger effect = lower value 0.971 | S. cerevisiae deletion strains, locus YMR205C, strain PFK2 (second series), stronger effect = lower value 0.987 | S. cerevisiae deletion strains, locus YMR277W, strain FCP1, stronger effect = lower value 0.973 | S. cerevisiae deletion strains, locus YNL006W, strain LST8, stronger effect = lower value 0.972 | S. cerevisiae deletion strains, locus YNL020C, strain ARK1, stronger effect = lower value 0.983 | S. cerevisiae deletion strains, locus YNL161W, strain CBK1, stronger effect = lower value 0.978 | S. cerevisiae deletion strains, locus YNL183C, strain NPR1, stronger effect = lower value 1.03 | S. cerevisiae deletion strains, locus YNL207W, strain RIO2, stronger effect = lower value 0.983 | S. cerevisiae deletion strains, locus YNL222W, strain SSU72, stronger effect = lower value 0.976 | S. cerevisiae deletion strains, locus YNL307C, strain MCK1 (second series), stronger effect = lower value 0.978 | S. cerevisiae deletion strains, locus YOL078W, strain AVO1, stronger effect = lower value 0.979 | S. cerevisiae deletion strains, locus YOL136C, strain PFK27, stronger effect = lower value 0.973 | S. cerevisiae deletion strains, locus YOR061W, strain CKA2, stronger effect = lower value 0.955 | S. cerevisiae deletion strains, locus YOR119C, strain RIO1, stronger effect = lower value 0.97 | S. cerevisiae deletion strains, locus YOR231W, strain MKK1, stronger effect = lower value 1.06 | S. cerevisiae deletion strains, locus YOR329C, strain SCD5, stronger effect = lower value 0.983 | S. cerevisiae deletion strains, locus YPL031C, strain PHO85, stronger effect = lower value 0.956 | S. cerevisiae deletion strains, locus YPL153C, strain RAD53, stronger effect = lower value 0.949 | S. cerevisiae deletion strains, locus YPL204W, strain HRR25, stronger effect = lower value 0.939 | S. cerevisiae deletion strains, locus YPL209C, strain IPL1, stronger effect = lower value 0.989 | S. cerevisiae deletion strains, locus YPL256C, strain CLN2, stronger effect = lower value 1.08 | S. cerevisiae deletion strains, locus YPR025C, strain CCL1, stronger effect = lower value 0.987 | S. cerevisiae deletion strains, locus YPR106W, strain ISR1, stronger effect = lower value 0.994 | S. cerevisiae deletion strains, locus YPR111W, strain DBF20, stronger effect = lower value 0.986 | S. cerevisiae deletion strains, strain NNK1, stronger effect = lower value 0.999 | S. cerevisiae deletion strains, strain TSCII, stronger effect = lower value 0.981
